# Screening data from PubChem BioAssay.
# This excerpt belongs to a sample that is enriched for hits.
# KDM5B inhibitor: inhibitors of human KDM5B histone demethylase; Q9UGL1; KDM5B demethylase, FDH-coupled NADH fluorescence (FDH is formaldehyde dehydrogenase); Potency, µM (doses to about 57.7 µM), hits mostly inhibitors; actives 2.6% (n = 220,000); AID 1347165; active = well fitted inhibition curve with a large enough effect; also: 0% is about no effect; nearly all actives have a fitted effect of over 70% in size
# Target sequence (Q9UGL1 whole entry, looked up): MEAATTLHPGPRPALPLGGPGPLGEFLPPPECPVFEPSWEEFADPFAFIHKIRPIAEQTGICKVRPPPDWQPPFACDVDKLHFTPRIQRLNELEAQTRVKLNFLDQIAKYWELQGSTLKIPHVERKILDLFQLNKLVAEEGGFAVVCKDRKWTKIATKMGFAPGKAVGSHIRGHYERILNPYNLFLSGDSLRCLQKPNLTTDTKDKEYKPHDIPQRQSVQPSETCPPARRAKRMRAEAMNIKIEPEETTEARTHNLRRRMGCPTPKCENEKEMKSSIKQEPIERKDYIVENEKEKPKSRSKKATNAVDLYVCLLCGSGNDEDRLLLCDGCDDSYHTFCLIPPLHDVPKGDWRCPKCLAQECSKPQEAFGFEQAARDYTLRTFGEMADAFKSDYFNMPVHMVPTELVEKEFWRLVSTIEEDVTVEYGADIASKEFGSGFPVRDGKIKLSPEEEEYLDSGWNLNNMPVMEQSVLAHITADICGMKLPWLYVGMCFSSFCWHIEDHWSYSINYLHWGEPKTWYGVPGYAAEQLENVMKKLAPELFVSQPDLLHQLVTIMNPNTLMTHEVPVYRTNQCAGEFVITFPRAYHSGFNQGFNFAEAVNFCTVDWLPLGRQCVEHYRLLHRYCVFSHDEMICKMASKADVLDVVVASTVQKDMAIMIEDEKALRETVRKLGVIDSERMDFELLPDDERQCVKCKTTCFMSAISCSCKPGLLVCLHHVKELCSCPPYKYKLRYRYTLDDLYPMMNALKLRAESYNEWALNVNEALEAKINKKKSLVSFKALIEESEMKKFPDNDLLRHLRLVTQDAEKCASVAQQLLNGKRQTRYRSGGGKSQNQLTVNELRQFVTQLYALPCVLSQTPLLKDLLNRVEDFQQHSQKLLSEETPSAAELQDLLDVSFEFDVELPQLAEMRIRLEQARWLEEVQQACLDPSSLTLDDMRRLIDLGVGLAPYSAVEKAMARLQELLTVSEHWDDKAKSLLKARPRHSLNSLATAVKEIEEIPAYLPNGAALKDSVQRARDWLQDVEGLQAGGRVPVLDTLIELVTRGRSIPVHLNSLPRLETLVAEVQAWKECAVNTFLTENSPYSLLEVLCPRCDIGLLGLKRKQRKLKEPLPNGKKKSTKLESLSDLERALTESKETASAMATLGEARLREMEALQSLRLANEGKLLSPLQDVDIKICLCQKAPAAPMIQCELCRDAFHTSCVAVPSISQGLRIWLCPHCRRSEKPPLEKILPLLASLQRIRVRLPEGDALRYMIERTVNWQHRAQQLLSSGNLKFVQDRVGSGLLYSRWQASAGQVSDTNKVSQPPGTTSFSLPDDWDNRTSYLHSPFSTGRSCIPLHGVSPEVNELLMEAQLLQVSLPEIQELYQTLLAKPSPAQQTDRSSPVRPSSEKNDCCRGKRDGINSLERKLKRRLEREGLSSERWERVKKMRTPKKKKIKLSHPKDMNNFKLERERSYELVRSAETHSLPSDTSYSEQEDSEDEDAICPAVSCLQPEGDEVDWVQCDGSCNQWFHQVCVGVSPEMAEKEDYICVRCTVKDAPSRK
#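 Inhibition is measured as reduced NADH fluorescence generation from FDH coupling to formaldehyde release. Truncated KDM5BΔAP at 200 nM final acts on H3K4me3 peptide (12.5 µM in substrate mix) in pH 7.5 HEPES buffer with Tween-20, 30 min, room temperature.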
# * hit, by the source's call; i = inactive. Potency is read from the fitted curve at half-maximal effect.
SMILES,KDM5B inhibitor
COc1ccc(OC)c(NC(=O)C2CCCCC(=O)N2)c1 (stereo not given),i
COc1ccccc1N1CCN(C(=O)CCc2conc2-c2ccc(C)cc2)CC1,i
O=c1c2nc(-c3ccsc3)ccc2ncn1Cc1ccccc1,40µM*
Cn1c(=O)c2c(ncn2CCC(=O)Nc2ccc(F)cc2)n(C)c1=O,i
O=C(Nc1ccc2ncnc(N3CCCCC3)c2c1)c1cc(F)ccc1F,i
COc1ccc(-c2nn(-c3ccc(F)cc3)c(OC(C)=O)c2-c2ccc(NC(C)=O)cc2)cc1OC,20µM*
CN(CCOc1ccc(F)cc1)C(=O)c1n[nH]c(=O)c2ccccc12,i
C#Cc1cccc(NC(=O)Cc2cccc(OC)c2)c1,i
CN(CC(=O)NC(=O)NCc1ccccc1)Cc1ccc(C(F)(F)F)cc1,i
Cc1cc(C)cc(NC(=O)c2ccc3c(c2)NC(=O)CS3)c1,i
CCSc1ncc2c(=O)n(CC(=O)Nc3cccc(Br)c3)cnc2n1,i
CCn1cnc2c1c(=O)n(CC(=O)c1cc(C)n(CC3CCCO3)c1C)c(=O)n2Cc1ccccc1 (stereo not given),i
COc1ccccc1-n1ccn2c(SCC(=O)N3CCN(c4ccccc4F)CC3)nnc2c1=O,i
COc1ccc2[nH]c3c(c2c1)CCN(C)C31CCNCC1,i
Cc1ccc(C)c(NC(=O)c2cc(-c3cc(C)oc3C)nc3onc(C)c23)c1,i
O=C(O)CSCc1c[nH]c2ccccc12,i
CN(Cc1ccc(Cl)c(Cl)c1)C(=O)c1ccc2c(c1)CCCN2S(C)(=O)=O,i
Cc1ccc(CCNC(=O)c2cc3n(n2)CC(c2ccc4c(c2)OCO4)OC3)cc1 (stereo not given),25µM*
Cc1cc(NC(=O)CN2CCN(C(=O)c3cccc(Cl)c3Cl)CC2)no1,i
N#Cc1ccc(C(=O)NCc2ccc3c(c2)CCN3C(=O)c2ccc(F)cc2)cc1,i
COc1cc(C2C3=C(CCCC3=O)OC3=C2C(=O)CCC3)ccc1OCc1cccc(F)c1,i
COCC(=O)NC[C@@H]1C=C(C)[C@H](CC(=O)N2CCN(c3ccccn3)CC2)C[C@H]1C(C)C,32µM*
CCOc1ccc(CN2CC(Oc3ccccc3C(=O)NC3CC3)C2)cc1,i
N#CCNC(=O)c1ccc2c(c1)OCCCO2,i
COc1ccc(C2(C(=O)NCc3cccnc3N3CCN(C)CC3)CC2)cc1,i
SMILES,KDM5B inhibitor
COc1ccc(C2Cn3nnc(C(=O)NC4CCCCCCC4)c3CO2)cc1 (stereo not given),i
COc1ccc(-c2ccnc(N[C@H]3CO[C@H]4[C@@H]3OC[C@@H]4NC(=O)Nc3cccc(C#N)c3)n2)cc1,25µM*
CC(C)COc1ccc(C(=O)N2CCCCC2CCN2CCCCCC2)cc1 (stereo not given),i
Cc1noc(C)c1-c1cc2c(cc(C)n2C)c(-c2ccc(CO)cc2)n1,i
O=S(=O)(c1ccccc1)N1CCC(c2noc(C3CC3)n2)C1 (stereo not given),i
COc1cc(C2CC(=O)Nc3nc(-c4ccccc4)[nH]c(=O)c32)cc(OC)c1O (stereo not given),i
Cc1noc2c(-c3cccc(O)c3)cc(-c3cccs3)nc12,13µM*
CCCNC(=O)c1ccc(OCc2nnc(C(=O)Nc3ccccc3F)s2)cc1,i
O=c1c2ccccc2ncn1Cc1ccccc1,i
O=[S+]([O-])(c1cccnc1)c1nnn2c1nc(NCc1ccncc1)c1ccccc12,i
CC(=O)N1CCC(COc2ccc3c(cnn3CC[S+](C)(=O)[O-])c2)CC1,i
Cc1sc2nc(C(C)Sc3nnnn3C(C)(C)C)[nH]c(=O)c2c1C (stereo not given),i
O=c1cc(N2CCOCC2)oc2c(-c3ccccc3)nccc12,32µM*
Cn1cc(CC(=O)N2CCCc3ncc(C(=O)Nc4cccc(C(F)(F)F)c4)cc32)c2ccccc21,22µM*
O=C(c1ccc(Br)s1)N(Cc1cccnc1)c1nc2c(F)cccc2s1,i
COc1cc(CN2CCC[C@H]2c2nc(-c3ccc(-c4ccncc4)nc3)no2)cc(OC)c1OC,i
Cc1cc(-c2cc3c(cn2)CN(Cc2c[nH]c4ccccc24)CCN3)ccn1,i
CCn1cnc2c1c(=O)n(CC(=O)NCC(C)(C)N1CCOCC1)c(=O)n2Cc1ccccc1,i
O=C(c1ccc2nnc(-c3ccc(F)cc3)n2c1)N1CCOCC1,i
CCOc1ccc(CC(=O)N2CCC[C@H]2c2nc(-c3ccc(OC)c(OC)c3)no2)cc1OCC,i
Cc1c(C(=O)Nc2ccccc2NS(=O)(=O)c2cccs2)cccc1[N+](=O)[O-],i
Cc1cc(NC(=O)C2CCN(c3cc(C(F)(F)F)ncn3)CC2)ccc1Br,28µM*
